Here are results for 60 compounds from PubChem BioAssay AID1851 (National Center for Advancing Translational Sciences (NCATS), 2009).

Hit rate of the full screen: of about 16,000 compounds, about 4,000 (25%) were called active. Not shown: some 26% with an inconclusive outcome. Calls follow the shape of the dose curve; as a rule, active = well fitted curve in the direction sought with a large enough effect; inconclusive = small, poorly fitted or top-dose-only effect, or effect the other way; inactive = no such curve, though single readings can be large or run the other way. These entries were drawn from the full list.
% is scaled to controls: 0 for no effect and ±100 for the full control effect.

Sequence of Cytochrome P450 2C9 (Homo sapiens) (P11712 whole entry, looked up): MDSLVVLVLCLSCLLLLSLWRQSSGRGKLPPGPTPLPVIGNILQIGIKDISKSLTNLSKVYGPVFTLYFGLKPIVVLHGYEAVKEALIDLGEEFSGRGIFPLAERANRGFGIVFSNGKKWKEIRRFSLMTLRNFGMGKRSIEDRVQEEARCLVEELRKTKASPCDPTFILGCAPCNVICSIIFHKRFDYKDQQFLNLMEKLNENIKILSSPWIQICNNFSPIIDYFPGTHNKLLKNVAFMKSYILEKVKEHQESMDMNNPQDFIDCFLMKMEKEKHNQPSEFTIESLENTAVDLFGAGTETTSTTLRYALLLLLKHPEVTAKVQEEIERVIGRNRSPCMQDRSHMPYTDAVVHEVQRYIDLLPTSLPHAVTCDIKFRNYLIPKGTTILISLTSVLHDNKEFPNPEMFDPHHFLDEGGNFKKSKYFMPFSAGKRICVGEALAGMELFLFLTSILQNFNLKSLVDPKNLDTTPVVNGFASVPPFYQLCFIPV

The assay has as its target Cytochrome P450 2C9 (Homo sapiens) (UniProt P11712). In words: Cytochrome panel assay with activity outcomes. The settings on record: recombinant CYP, pro-luciferin dealkylation, luminescence, p450-cyp2c9; series mostly up to 57.1 µM.
`Cc1[nH]c2c(C)ccc(C)c2c1CC(=O)O`: the activity, negative = inhibition is -16.5% [at 11.4 µM] (inactive).
The term AC50 denotes the concentration at which the activity in the assay is half-maximal. Turning to `CCOC(=O)c1c(NC(=O)CSc2nnc(C)s2)sc2c1CCCCC2`, the AC50 is 11.2 µM (active).
For `CC[C@]1(C)CC(=O)NC1=O`, the AC50 result is “inactive”.
On to `O=C(O)[C@@H]1[C@@H](C(=O)NCc2cccnc2)[C@@H]2C=C[C@@H]1O2`, for which the activity, negative = inhibition is 0.756% [at 11.4 µM] (inactive).
Regarding `COc1cc(/C=N\NC(=O)C2C(=O)NCC2c2ccccc2)cc(OC)c1O` (stereo not given), the AC50 entry is “inactive”.
Take `CC(C)(C)C(=O)Nc1nnc(SCC(=O)NCc2cccs2)s1`: the AC50 entry is “inactive”.
Still for that read-out and setting: the value for `COC(=O)CN(c1ccc(OC)cc1)S(=O)(=O)c1c(C)noc1C` was 11.2 µM (active); that for `O=C(Cc1cccs1)N1CCC(c2nc3c(nnn3Cc3ccccc3Cl)c(=O)[nH]2)CC1` was 0.224 µM (active); that for `O=c1ccc(NS(=O)(=O)c2ccccc2)cn1Cc1ccc(Cl)c(Cl)c1` was 2.51 µM (active).
With `O=C(NNc1cccc(Cl)n1)Nc1ccccc1Cl`, the AC50 result was “inactive”.
For `N#C/C(=C\c1ccc(N2CCCC2)c([N+](=O)[O-])c1)c1nc2ccccc2[nH]1`, the AC50 is 2.51 µM (active).
Consider `CCN(CC)CCNc1ccc(CO)c2sc3ccccc3c(=O)c12`, for which the AC50 entry is “inactive”.
As for `Cc1cc(=Nc2ccc3c(c2)c(N)cc(C)[n+]3C)nc(N)n1C`, the activity, negative = inhibition is 13% [at 11.4 µM] (inactive).
As to `Cc1noc(C)c1-c1nc(NCc2cccs2)c2ccccc2n1`, the activity, negative = inhibition was -11.4% [at 2.29 µM] (inactive).
As for `O=c1c2ccc(Cl)cc2nc(-c2cccc(C(F)(F)F)c2)n1O`, the AC50 was 5.01 µM (active).
For the compound `Cn1ccnc1C[C@@](C)(O)c1ccccc1`, the activity, negative = inhibition is 4.93% [at 11.4 µM] (inactive).
With `Cc1[nH]c2ccccc2c1C(c1ccccn1)N1CCC(C)CC1` (stereo not given), the AC50 entry was “inactive”.
Same read-out and setting: the value for `C=CCN(CC=C)C(=S)Nc1ccccc1` was “inactive”.
`O=C(O)C1C2CCC(C2)C1C(=O)NCc1ccco1` (stereo not given): the AC50 result was “inactive”.
For `FC(F)(F)c1ccccc1-c1nc(NC2CC2)c2ccccc2n1`, the activity, negative = inhibition was 12.1% [at 2.29 µM] (inactive).
On the same count and under the same terms, the value for `COc1ccc(CNc2ccnc(-c3ccccc3OC)n2)c(OC)c1` was 14.7% [at 2.29 µM] (inactive).
On to `Cc1nc2cnc(Nc3ccccc3)nc2n(CCc2ccccc2)c1=O`, for which the AC50 entry is “inactive”.
The same measure, in the same setting: the value for `CCCCCC1=C2CNC(CC(C)C)(C(=O)OC)C=C2C(C)C1=O` (stereo not given) was 3.16 µM (active).
Still for that read-out and setting: the value for `CCCCCCCCCCCCCC(=O)O[C@H](CC(=O)O)C[N+](C)(C)C` was “inactive”.
With `C=CCSc1nnc2c(n1)OC(c1c(C)[nH]n(-c3ccccc3)c1=O)Nc1ccccc1-2` (stereo not given), the concentration at half-maximal activity (AC50) was 0.447 µM (active).
`CN1CCC2(CC1)CCN(S(=O)(=O)c1ccccc1)CC2`: the AC50 entry was “inactive”.
On the same count and under the same terms, the value for `Cc1ccc(C2=NN(S(C)(=O)=O)C(c3cccs3)C2)cc1` (stereo not given) was 11.2 µM (active); that for `CN(C)c1ncc2nc(-c3cc(F)cc(F)c3)c(=O)n(CCc3ccccc3)c2n1` was “inactive”.
`COc1cc2c(c(O)c1OC)C(=O)C(OC)CCC2` (stereo not given): the AC50 entry was “inactive”.
On to `O=C(NNC(=O)c1cc(-c2ccc(Cl)c(Cl)c2)nc2ccccc12)Nc1ccccc1`, for which the AC50 was 4.47 µM (active).
The same measure, in the same setting: the value for `CN(C)CCN1C(=O)C(O)=C(C(=O)c2cc3ccccc3o2)C1c1cccc(Br)c1` (stereo not given) was “inactive”.
As to `Cn1c(=O)c2c(nc(Cc3ccccc3)n2CC(=O)O)n(C)c1=O`, the activity, negative = inhibition was -4.06% [at 11.4 µM] (inactive).
The same measure, in the same setting: the value for `O=C(Nc1ccc(Nc2ccc3c(c2)C(=O)c2ccccc2C3=O)c2c1C(=O)c1ccccc1C2=O)c1ccccc1` was -2.6% [at 11.4 µM] (inactive).
Take `O=C1C=C(NCCN2CCOCC2)CC(c2ccccc2)C1` (stereo not given): the AC50 result was “inactive”.
As to `CCCn1nnnc1-c1cc(Cl)cc(Cl)c1`, the AC50 entry was “inactive”.
In the case of `O=C(O)C1CCN(c2ncnc3ccc(-c4ccccc4C(F)(F)F)cc23)CC1`, the activity, negative = inhibition was 4.43% [at 2.29 µM] (inactive).
With `Cc1ccccc1-c1nccc(NCc2cccs2)n1`, the activity, negative = inhibition was -17.9% [at 2.29 µM] (inactive).
`CC(=O)Nc1c2c3c(cccc3n(C)c1=O)C(=O)c1ccccc1-2`: the AC50 is 15.8 µM (active).
Still for that read-out and setting: the value for `CCOC(=O)/C(=C/Nc1ccccc1)[N+](=O)[O-]` was “inactive”.
As to `O=[N+]([O-])c1cccc2cn[nH]c12`, the AC50 entry was “inactive”.
The same measure, in the same setting: the value for `COc1ccc2[nH]cc(CCNc3ncncc3-c3ccc(N(C)C)cc3)c2c1` was 0.501 µM (active).
Still for that read-out and setting: the value for `Cc1nc(N/N=C/c2ccccc2)nc(N(C)c2ccccc2)c1[N+](=O)[O-]` was “inactive”; that for `N#Cc1sc2nc(-c3cccs3)cc(-c3ccc(Cl)cc3)c2c1N` was 4.47 µM (active); that for `COC(=O)c1ccccc1Oc1c(F)c(F)nc(N2CCOCC2)c1F` was 15.8 µM (active).
In the case of `CC(C)CN(CC(C)C)C1=N/C(=C\c2ccco2)C(=O)N1c1ccccc1`, the AC50 is 3.98 µM (active).
With `CC1(C)S[C@@H]2[C@H](NC(=O)[C@@H](N)c3ccc(O)cc3)C(=O)N2[C@H]1C(=O)O`, the activity, negative = inhibition was 17% [at 25.6 µM] (inactive).
As for `COc1ccccc1-c1ccc2ncnc(NCCN3CCOCC3)c2c1`, the activity, negative = inhibition is -10.8% [at 2.29 µM] (inactive).
With `Cc1nn(Cc2ccc(Cl)cc2)c(C)c1NC(=O)CSc1nc2c(c(C(F)(F)F)n1)CCc1ccccc1-2`, the half-maximal activity concentration (AC50) was 1.41 µM (active).
`c1cncc(-c2cc(NCc3cccs3)ncn2)c1`: the activity, negative = inhibition is -6.08% [at 2.29 µM] (inactive).
Take `O=S(=O)(c1ccccc1)N1CCC[C@@]2(CCN(c3ccncc3)C2)C1`: the concentration at half-maximal activity (AC50) is 15.8 µM (active).
On the same count and under the same terms, the value for `Cc1cc(C)c(Cn2cnc(-c3ccc([N+](=O)[O-])cc3)c2)c(C)c1` was 12.6 µM (active).
Take `O=C(O)/C(=C\c1ccccc1)c1ccccc1`: the activity, negative = inhibition is -20.6% [at 11.4 µM] (inactive).
`O=C(CCCNS(=O)(=O)c1cccc2nsnc12)NCCc1ccccc1`: the half-maximal activity concentration (AC50) was 11.2 µM (active).
Take `O=C1[C@H]2[C@H]3[C@H](O)[C@H](O)C/C(=N/OCc4ccccc4)[C@@H]3CC[C@@H]2C(=O)N1C[C@@H]1CCCO1`: the activity, negative = inhibition is 7.38% [at 11.4 µM] (inactive).
Turning to `CCOc1ccc(/C(O)=C2\C(=O)C(=O)N(CCOCCO)C2c2ccccc2OC)cc1` (stereo not given), the AC50 result was “inactive”.
On the same count and under the same terms, the value for `Cc1cc(=O)[nH]c(-n2[nH]c3c(c2=O)CCCC3)n1` was “inactive”; that for `O=C(c1cccc(F)c1)N1CCC2(CC1)CCN(c1ncccn1)CC2` was 12.6 µM (active).
Turning to `O=C(NCc1ccccc1)c1ccc2c(c1)C(=O)N(CC1CCCO1)C2=O` (stereo not given), the AC50 result is “inactive”.
Still for that read-out and setting: the value for `C[C@@H](C(=O)Nc1ccc2ccccc2c1)[C@H]1C[C@]1(C)[C@H](NC(=O)c1cnccn1)c1ccccc1` was 5.01 µM (active); that for `COc1ccc(NC(=O)N2CCC3(CC2)CCN(C(=O)c2ccco2)CC3)cc1` was “inactive”.
